The values that follow come from PubChem BioAssay.

Activity calls are given as the source filed them.

Assay [1] can be described thus: E. coli DRC41 culture turbidity changes, primary screen, E. coli filamentation inducer project, strain DRC41, OD650, 48 h (AID 1152).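 Further: E. coli MC1000 strain DRC41 lacking acrAB efflux pump and sulA.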 The note with it: E. coli DRC41 (acrAB sulA), higher = more signal, called active from +8 up or from −8 down.
A short description of assay [2]: small-molecule binders of probe aLefty1, primary screen, biochemical, small-molecule microarray, 635/667 nm fluorescence (AID 1153).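 Further: score merges spot fluorescence with signal-to-noise ratio from the scanned slide images.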 The note with it: higher = more signal.
Assay [3] can be described thus: PSAC antagonists in infected red cells, primary screen, cell-based, P. falciparum Indochina, OD700, 1 h (AID 1154). The note with it: P. falciparum Indochina infected RBC osmotic lysis, higher = more signal, called active from +8 up or from −8 down.
Assay [4] can be described thus: PSAC antagonists in infected red cells, primary screen, cell-based, P. falciparum Indochina, OD700, 2 h (AID 1155).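 Further: lysis reports solute entry through the parasite surface anion channel PSAC; channel blockers reduce lysis of infected cells.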 The settings on record: P. falciparum Indochina infected erythrocytes, osmotic lysis OD700; higher = more signal, called active from +8 up or from −8 down.
Assay [5] is described as follows: osmotic lysis modulators in infected erythrocytes, primary screen, PSAC antagonist project, cell-based, P. falciparum Indochina, OD700, 3 h (AID 1156). The settings on record: higher = more signal, called active from +8 up or from −8 down.
Assay [6] in a line: PSAC antagonists in infected red cells, primary screen, cell-based, P. falciparum Indochina, OD700, 18 h (AID 1157). The note with it: P. falciparum Indochina infected erythrocytes, osmotic lysis OD700, 18 h; higher = more signal, called active from +8 up or from −8 down.
Assay [7] can be described thus: modulators of S6 phosphorylation in cells, primary screen, cell-based, A549, cytoblot, luminescence, serum-stimulated (AID 1158).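 Further: serum-stimulated A549 lung adenocarcinoma cells; signal is phosphorylated S6 detected by cytoblot immunostaining with HRP secondary.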 The note with it: A549 phospho-S6 cytoblot, 5 h, higher = more signal.
Assay [8] addresses NADPH oxidase 2 (Homo sapiens) (UniProt P04839). Description: NOX2-dependent H2O2 signal modulators, primary screen, NOX inhibitor project, cell-based, HEK293-NOX2, PMA-stimulated, Amplex Red fluorescence (AID 1159). Further: test concentration not given here. The note with it: 45 min, higher = more signal, called active from +8 up or from −8 down.
For assay [9], the target named is NADPH oxidase 4 (Homo sapiens) (UniProt Q9NPH5). Description: NOX4-dependent H2O2 signal modulators, primary screen, NOX inhibitor project, cell-based, HEK293-NOX4, tetracycline-induced, Amplex Red fluorescence (AID 1160). The note with it: 45 min, higher = more signal, called active from +8 up or from −8 down.
Chain of NADPH oxidase 4 (Homo sapiens) (Q9NPH5 whole entry, looked up): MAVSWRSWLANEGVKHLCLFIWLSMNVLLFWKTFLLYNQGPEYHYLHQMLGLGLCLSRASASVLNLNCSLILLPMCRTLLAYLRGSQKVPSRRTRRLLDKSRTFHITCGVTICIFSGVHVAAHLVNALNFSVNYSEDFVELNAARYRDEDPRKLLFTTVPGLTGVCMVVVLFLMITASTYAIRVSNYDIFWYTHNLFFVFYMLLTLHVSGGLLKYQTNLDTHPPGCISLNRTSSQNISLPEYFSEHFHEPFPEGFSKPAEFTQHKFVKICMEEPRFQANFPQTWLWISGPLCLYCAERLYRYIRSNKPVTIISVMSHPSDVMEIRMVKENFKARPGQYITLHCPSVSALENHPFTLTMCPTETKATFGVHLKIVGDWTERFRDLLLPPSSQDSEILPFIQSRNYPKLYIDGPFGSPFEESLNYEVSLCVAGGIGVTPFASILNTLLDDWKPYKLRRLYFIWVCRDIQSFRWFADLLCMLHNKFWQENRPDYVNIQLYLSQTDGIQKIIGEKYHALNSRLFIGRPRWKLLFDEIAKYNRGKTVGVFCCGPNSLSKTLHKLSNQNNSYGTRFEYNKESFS
Assay [10] concerns the target NADPH oxidase 5 (Homo sapiens) (UniProt Q96PH1). Description: NOX5-dependent H2O2 signal modulators, primary screen, NOX inhibitor project, cell-based, HEK293-NOX5, Amplex Red fluorescence (AID 1161). The settings on record: HEK293-NOX5, ionomycin, 45 min, higher = more signal.
The nature of assay [11]: A549 cell viability effects, profiling panel, calcein-AM fluorescence, 48 h, basal (AID 1162). Further: test concentration not given here. The settings on record: higher = more signal.
Assay [12] can be described thus: adipocyte viability effects, profiling panel, cell-based, 3T3-L1 adipocytes, calcein-AM fluorescence, 48 h, basal (AID 1163). Further: test concentration not given here. The note with it: 3T3-L1 adipocytes viability, higher = more signal.
Assay [13] in a line: HepG2 cell viability effects, profiling panel, calcein-AM fluorescence, 48 h, basal (AID 1164). Further: test concentration not given here. The settings on record: higher = more signal.
Assay [14] can be described thus: MM1S cell viability effects, profiling panel, calcein-AM fluorescence, 48 h, basal (AID 1165).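 Further: viability of MM1S multiple myeloma cells under basal unstimulated conditions; test concentration not given here.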 The settings on record: higher = more signal.
A short description of assay [15]: basal RPMI8226 viability, no added stimulus, profiling panel, cell-based, calcein-AM fluorescence, 48 h, PK04 Diversity Set (AID 1166).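 Further: cells grown under basal conditions without added stimulus; test concentration not given here.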 The note with it: RPMI8226 myeloma viability, higher = more signal.
The nature of assay [16]: basal HepG2 mitochondrial membrane potential changes, profiling panel, cell-based, JC-1 fluorescence, 24 h, 100 nL compound (AID 1167). Further: test concentration not given here. The note with it: higher = more signal.
Assay [17] is described as follows: basal 3T3-L1 adipocyte mitochondrial potential changes, profiling panel, cell-based, JC-1 fluorescence, 3T3-L1 adipocytes, 24 h, 100 nL compound (AID 1168). Further: test concentration not given here. The note with it: JC-1 mitochondrial fluorescence, higher = more signal, called active from +8 up or from −8 down.
Assay [18] is described as follows: basal RPMI8226 mitochondrial membrane potential changes, profiling panel, cell-based, JC-1 fluorescence, 24 h, 100 nL compound (AID 1169). Further: test concentration not given here. The note with it: RPMI8226 myeloma, JC-1 mitochondrial potential fluorescence, higher = more signal.
Assay [19] in a line: basal MM1S mitochondrial membrane potential changes, profiling panel, cell-based, JC-1 fluorescence, 24 h, 100 nL compound (AID 1170). Further: test concentration not given here. The settings on record: higher = more signal.
Assay [20] can be described thus: A549 lung cancer cell viability effects, profiling panel, resazurin fluorescence, 24 h, PK04 Diversity Set (AID 1171). Further: test concentration not given here. The note with it: higher = more signal, called active from +8 up or from −8 down. (In general: The colour change of resazurin is a common sign of viable cells or microbes.)

Chain of NADPH oxidase 2 (Homo sapiens) (P04839 whole entry, looked up): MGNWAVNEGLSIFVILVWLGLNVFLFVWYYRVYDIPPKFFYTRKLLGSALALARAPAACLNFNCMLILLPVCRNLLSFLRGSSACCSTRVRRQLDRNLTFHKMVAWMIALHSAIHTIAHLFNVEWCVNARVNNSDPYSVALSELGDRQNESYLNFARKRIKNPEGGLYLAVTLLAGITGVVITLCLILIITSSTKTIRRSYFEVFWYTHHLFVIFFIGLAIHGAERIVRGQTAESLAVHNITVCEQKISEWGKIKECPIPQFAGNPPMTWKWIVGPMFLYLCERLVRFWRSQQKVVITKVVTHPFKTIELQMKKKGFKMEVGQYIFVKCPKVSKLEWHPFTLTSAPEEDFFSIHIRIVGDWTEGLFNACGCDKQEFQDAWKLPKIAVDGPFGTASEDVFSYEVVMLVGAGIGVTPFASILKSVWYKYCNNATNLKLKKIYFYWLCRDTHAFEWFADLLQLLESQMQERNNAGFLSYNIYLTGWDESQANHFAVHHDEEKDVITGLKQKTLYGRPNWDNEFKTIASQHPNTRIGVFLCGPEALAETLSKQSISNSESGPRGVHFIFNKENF
Chain of NADPH oxidase 5 (Homo sapiens) (Q96PH1 whole entry, looked up): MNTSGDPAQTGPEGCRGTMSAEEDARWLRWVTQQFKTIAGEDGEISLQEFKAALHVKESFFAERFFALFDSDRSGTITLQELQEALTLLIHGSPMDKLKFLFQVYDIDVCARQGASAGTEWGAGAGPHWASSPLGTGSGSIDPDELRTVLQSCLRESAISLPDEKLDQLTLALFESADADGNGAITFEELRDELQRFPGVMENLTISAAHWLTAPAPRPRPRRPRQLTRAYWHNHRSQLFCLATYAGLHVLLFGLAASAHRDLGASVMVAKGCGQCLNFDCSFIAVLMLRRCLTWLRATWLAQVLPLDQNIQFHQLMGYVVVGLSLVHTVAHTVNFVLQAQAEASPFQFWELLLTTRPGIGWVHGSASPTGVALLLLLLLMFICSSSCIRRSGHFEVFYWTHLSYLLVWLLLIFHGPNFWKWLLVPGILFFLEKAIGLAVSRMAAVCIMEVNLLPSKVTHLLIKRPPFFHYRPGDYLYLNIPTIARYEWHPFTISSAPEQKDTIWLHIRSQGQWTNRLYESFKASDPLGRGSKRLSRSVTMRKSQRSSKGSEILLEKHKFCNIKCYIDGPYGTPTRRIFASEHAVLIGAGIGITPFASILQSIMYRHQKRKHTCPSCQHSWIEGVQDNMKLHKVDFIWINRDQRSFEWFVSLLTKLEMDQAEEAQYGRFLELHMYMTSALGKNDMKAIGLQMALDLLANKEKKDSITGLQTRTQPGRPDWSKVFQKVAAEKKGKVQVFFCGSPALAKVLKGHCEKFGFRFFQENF

`O=C1NC(=O)C2C1C=CC(C(O)c1cccs1)N2Nc1ccccn1` (stereo not given): the z-score in assay [1] is 0.218 (inactive); in assay [3], 0.624 (inactive); in assay [4], 0.253 (inactive); in assay [5] it was -0.285 (inactive); in assay [6], 0.853 (inactive); in assay [7], -0.726. Further, the z-score in assay [8] was 0.659 (inactive); in assay [9] it was -1.32 (inactive); in assay [10] it was -0.795; in assay [11], 1.74; in assay [12], -0.508; in assay [13] it was 0.714. Further, the z-score in [14] is 0.119; in assay [15] it was 1.13; in assay [16] it was 0.674; in assay [17] it was 0.112 (inactive); in assay [18], 0.268; in assay [19], 0.0729. Further, in [20], the z-score was -1.06 (inactive). The same molecule had a composite z-score in assay [2] of -0.0035.
On to `O=C1C2C=CC(C(O)c3ccc(Br)cc3)N(n3cnnc3)C2C(=O)N1Cc1ccccc1` (stereo not given), for which the z-score in assay [1] was -2.21 (inactive); in [3], 0.922 (inactive); in assay [4], 1.16 (inactive); in assay [5], 0.107 (inactive); in assay [6] it was 0.756 (inactive); in [7], -0.738. The z-score is 0.101 (inactive) in [8]; 2.59 (inactive) in [9]; 0.964 in [10]; -1.71 in [11]; -1 in assay [12]; -3.58 in assay [13]. Also, the z-score was -0.496 in assay [14]; -3.99 in assay [15]; -0.422 in [16]; 0.633 (inactive) in [17]; -0.212 in assay [18]; 0.00374 in assay [19]. In addition, in assay [20], the z-score is 0.0637 (inactive). In addition, in [2], the composite z-score is 0.152.
Take `COCC1C2CC[C@H]3C(OCc4ccc(F)cc4C(F)(F)F)OC[C@]4(C)[C@H]3C2=C(CN4C(=O)OC(C)(C)C)[C@H](C)C1COC` (stereo not given in full): the z-score is -1.06 (inactive) in assay [1]; 2.63 (inactive) in assay [3]; -0.298 (inactive) in assay [4]; 0.16 (inactive) in [5]; -0.998 (inactive) in [6]; 2.03 in assay [7]. In addition, the z-score in assay [8] is -0.834 (inactive); in [9], -0.934 (inactive); in [10], -3.41; in [11] it was -0.201; in [12], -0.511; in [13] it was 0.922. The z-score in assay [14] is -2.86; in assay [15] it was -3.14; in [16], 1.53; in [17], -0.453 (inactive); in assay [18], -0.507; in assay [19], -1.42. The z-score in assay [20] is -0.546 (inactive). The molecule also displayed a composite z-score in assay [2] of 0.891.
Take `O[C@@H](Cc1ccccc1)[C@@H](/C=C/c1ccccc1)NCc1ccccc1Br`: the z-score was 0.955 (inactive) in [1]; 1.18 (inactive) in assay [3]; 0.411 (inactive) in assay [4]; 1.35 (inactive) in [5]; 0.205 (inactive) in assay [6]; 0.747 in assay [7]. Also, the z-score in assay [8] was -0.175 (inactive); in assay [9] it was 0.272 (inactive); in assay [10], -0.921; in assay [11], 0.0965; in assay [12] it was -0.766; in [13], -0.0276. For the same molecule, the z-score was -1.3 in assay [14]; -0.771 in [15]; 0.313 in assay [16]; 0.19 (inactive) in [17]; -0.228 in assay [18]; -1.8 in [19]. Besides, in [20], the z-score is -0.396 (inactive). The same molecule gave a composite z-score in [2] of 0.0927.
As to `C=C(CCCC)C(=O)CC[C@@H](OC(=O)c1ccccc1-c1ccccc1C(=O)O)c1ccc(CO)o1`, the z-score is -0.467 (inactive) in assay [1]; 1.6 (inactive) in assay [3]; 0.228 (inactive) in assay [4]; 1.19 (inactive) in assay [5]; 0.161 (inactive) in assay [6]; -0.946 in assay [7]. The z-score in assay [8] is 1.35 (inactive); in assay [9] it was -0.203 (inactive); in assay [10] it was -0.475; in assay [11], -0.64; in [12], 0.498; in assay [13] it was 0.102. For the same molecule, the z-score in assay [14] is 0.227; in [15] it was -0.91; in [16] it was -1.24; in assay [17], -0.26 (inactive); in [18], 0.479; in [19], -0.0259. Also, the z-score in assay [20] is -0.476 (inactive). The molecule also showed a composite z-score in [2] of 0.379.
With `Cc1ccc(N2C(=O)c3ccccc3[C@@H](C(=O)NC(C)C)[C@@H]2c2ccc(CO)cc2)nc1`, the z-score was 0.358 (inactive) in assay [1]; 2.41 (inactive) in assay [3]; 0.474 (inactive) in assay [4]; 0.884 (inactive) in assay [5]; 0.596 (inactive) in assay [6]; 0.45 in [7]. In addition, the z-score in [8] was 0.0802 (inactive); in [9] it was -1.16 (inactive); in assay [10], -2.61; in assay [11] it was -0.749; in assay [12] it was -0.0953; in assay [13], -0.617. Besides, the z-score in [14] was 0.385; in assay [15], -0.526; in [16] it was 0.199; in assay [17] it was -0.286 (inactive); in assay [18], 0.918; in [19], -0.67. For the same molecule, the z-score in assay [20] was 2.16 (inactive). In addition, the composite z-score in assay [2] is -0.641.
With `O=C1O[C@@H](c2ccccc2)[C@@H](c2ccccc2)N2[C@@H](c3ccc(O)cc3)[C@]3(C(=O)Nc4ccccc43)[C@@H](C(=O)NC[C@H](O)c3ccccc3)[C@H]12`, the z-score in [1] was 2.14 (inactive); in [3] it was 1.36 (inactive); in assay [4] it was -1.01 (inactive); in [5], -1.22 (inactive); in assay [6] it was -1.89 (inactive); in assay [7] it was 1.09. The z-score in assay [8] was 0.0877 (inactive); in assay [9], -0.423 (inactive); in assay [10], 1.42; in [11], 0.0061; in assay [12], 0.874; in assay [13], -0.121. Further, the z-score in assay [14] is -0.0487; in assay [15] it was -1.08; in assay [16], -1.5; in assay [17], -0.377 (inactive); in assay [18], -0.774; in assay [19] it was 0.32. In addition, the z-score in assay [20] was 0.314 (inactive). In assay [2], this molecule came in with a composite z-score of -0.151.
On to `CC(C)NC(=O)[C@@H]1c2ccccc2C(=O)N(C2CCCCC2)[C@H]1c1ccc(CO)cc1`, for which the z-score in [1] was -0.359 (inactive); in assay [3], -0.521 (inactive); in [4], 0.169 (inactive); in [5], -0.113 (inactive); in assay [6] it was -0.136 (inactive); in assay [7], -0.061. Besides, the z-score was 0.664 (inactive) in assay [8]; 0.822 (inactive) in assay [9]; 0.802 in [10]; 0.699 in assay [11]; -0.209 in assay [12]; 0.581 in [13]. Moreover, the z-score in [14] is -0.594; in [15] it was -2.04; in assay [16], 1.54; in assay [17], -0.656 (inactive); in [18], -0.811; in assay [19] it was 0.103. In addition, in [20], the z-score is 1.08 (inactive). The composite z-score in assay [2] was -0.101.
As to `CN(C)CCCCCCNC(=O)[C@@H]1C[C@@H]2C(=O)NCC(=O)N2[C@@H]1c1cccc(OCCO)c1`, the z-score in assay [1] is 0.492 (inactive); in [3], 2.11 (inactive); in [4], 0.109 (inactive); in assay [5], 2.28 (inactive); in assay [6] it was 0.253 (inactive); in assay [7], 0.0964. For the same molecule, the z-score was 0.438 (inactive) in [8]; 0.611 (inactive) in assay [9]; 0.6 in assay [10]; -0.129 in [11]; -0.215 in [12]; -0.225 in assay [13]. Moreover, the z-score in [14] is 0.0864; in [15], 1.45; in assay [16], -0.305; in [17] it was -0.0086 (inactive); in [18] it was -0.12; in [19] it was -0.659. Also, in assay [20], the z-score is -0.427 (inactive). In assay [2], the composite z-score turned out to be 0.169.
